Where a name gives a salt, the structure may show the parent alone.
System: DU145
Experiment: Euclidean distance of Cell Painting phenotypic profile (signed KS, 77 features) to DMSO centroid (dimensionless distance); 5 or 10 uM (library dependent); higher = stronger phenotypic change vs DMSO (phenoactivity)
Conditions: 48 h
Outline: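 Harmony extracted 77 features from 20X confocal images (9 fields/well) of stained cells, scoring each as a signed Kolmogorov-Smirnov statistic against same-plate vehicle wells. The cells, five cancer lines and a healthy fibroblast line, had received library compounds for 48 h at 10 or 5 uM depending on library, with 0.1% DMSO final. Phenoactivity is the Euclidean distance from each plate-position-corrected, correlation-weighted, top-dose replicate-averaged profile to the median vehicle profile.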

Point of comparison: `Nc1nccs1` [Aminothiazole], Euclidean distance 2.14. Against it:
- O=C(CCc1ccc(O)cc1)c1c(O)cc(O)cc1O [Phloretin] — lower, 1.06
- CS(=O)(=O)c1ccc([C@@H](O)[C@@H](CO)NC(=O)C(Cl)Cl)cc1 [Thiamphenicol] — lower, 0.68
- O=C(O)Cc1ccccc1Nc1c(Cl)cccc1Cl [Diclofenac Epolamine] — lower, 1.14
- CCCCCCCCCC(=O)OC1(c2ccc(Cl)cc2)CCN(CCCC(=O)c2ccc(F)cc2)CC1 [Haloperidol Decanoate] — lower, 1.01
- CCCCc1nc(-c2ccc(OCCCN(CC)CC)cc2)cn1-c1ccc(Oc2ccc(Cl)cc2)cc1 [Azeliragon] — lower, 0.73
- CC(C)(C)NCC(O)c1cc(O)cc(O)c1 (stereo unspecified) [Terbutaline Sulfate] — lower, 0.835
- CCCCOC(=O)c1ccc(N)cc1 [Butamben] — lower, 0.906
- CN(C)CCCN1c2ccccc2Sc2ccccc21 [Promazine hydrochloride] — lower, 2.09
- COCCCN1CCC(NC(=O)c2cc(Cl)c(N)c3c2OCC3)CC1 [Prucalopride Succinat] — lower, 0.699
- O=C(O)C(O)C(O)C(=O)O (stereo unspecified) [Tartaric acid] — lower, 0.848
- CCc1c(C)[nH]c2c1C(=O)C(CN1CCOCC1)CC2 (stereo unspecified) [Molindone hydrochloride] — lower, 0.934
- COc1ccc(COc2ccc(Cc3cnc(N)nc3N)cc2OC)cc1 — lower, 0.739
- CCCCCCCCCCCCC[N+](C)(C)Cc1ccccc1 [Benzalkonium chloride] — higher, 2.89
- CCCNS(=O)(=O)Nc1ncnc(OCCOc2ncc(Br)cn2)c1-c1ccc(Br)cc1 [Macitentan] — lower, 0.918
- CC(C)NNC(=O)c1ccncc1 [Iproniazid] — lower, 0.811
- CC(C)(S)[C@@H](N)C(=O)O [Penicillamine] — lower, 0.756
- Oc1c2ccccc2c2c3c(cccc13)N=N2 — lower, 0.792
- Nc1ncnc2c1c(-c1cccc(OCc3ccccc3)c1)cn2C1CC(CN2CCCC2)C1 (stereo unspecified) — higher, 2.28
- Fc1ccc([C@@H]2CCNC[C@H]2COc2ccc3c(c2)OCO3)cc1 [Paroxetine HCl] — lower, 1.59
- COc1ccc(-c2nc3cc(C4=NNC(=O)CC4C)ccc3[nH]2)cc1 (stereo unspecified) [Pimobendan] — lower, 1.01
- CCN(CC)CCNC(=O)c1c(C)[nH]c(/C=C2\C(=O)Nc3ccc(F)cc32)c1C [Sunitinib] — higher, 2.98
- CCCCCCCCCC(=O)N[C@H]1[C@H](Oc2c3cc4cc2Oc2ccc(cc2Cl)[C@@H](O[C@@H]2O[C@H](CO)[C@@H](O)[C@H](O)[C@H]2NC(C)=O)[C@@H]2NC(=O)[C@H](NC(=O)[C@@H]4NC(=O)[C@H]4NC(=O)[C@@H](Cc5ccc(c(Cl)c5)O3)NC(=O)[C@H](N)c3ccc(O)c(c3)Oc3cc(O)cc4c3)c3ccc(O)c(c3)-c3c(OC4O[C@H](CO)[C@@H](O)[C@H](O)[C@@H]4O)cc(O)cc3[C@@H](C(=O)O)NC2=O)O[C@H](CO)[C@@H](O)[C@@H]1O (stereo partly specified) [Teicoplanin] — lower, 0.773
- COC(=O)C1=C(C)NC(C)=C(C(=O)OCCN2CCN(C(c3ccccc3)c3ccccc3)CC2)C1c1cccc([N+](=O)[O-])c1 (stereo unspecified) [Manidipine 2HCl] — lower, 1.3
- C#CCN(C)CCCOc1ccc(Cl)cc1Cl [Clorgyline HCl] — lower, 0.727
- COc1nc(C)nc(Cl)c1NC1=NCCN1 [Moxonidine] — lower, 1.39
- COc1ccccc1N1CCN(CCN2C(=O)CC3(CCCC3)CC2=O)CC1 — lower, 1.3
- O=C(NCc1c(F)cc(F)cc1F)c1cn2c(c(O)c1=O)C(=O)N1[C@H]3CC[C@H](C3)O[C@@H]1C2 [Bictegravir] — higher, 2.63
- CC(C)=CCOc1ccc(/C=C/C(=O)c2ccc(OCC=C(C)C)cc2OCC(=O)O)cc1 [Sofalcone] — lower, 0.847
- Cc1ccc(Nc2nccc(N(C)c3ccc4c(C)n(C)nc4c3)n2)cc1S(N)(=O)=O — lower, 1.99
- NC12CC3CC(CC(C3)C1)C2 [Amantadine HCl] — lower, 1.01
- CC(C)NCC(O)COc1ccc(CCOCC2CC2)cc1 (stereo unspecified) [Betaxolol] — lower, 0.799
- O=C1NS(=O)(=O)c2ccccc21 [Saccharin] — lower, 0.729
- Cc1cc(OCc2nnc(SC3CCCC3)n2-c2cccnc2)ccc1-c1ccc(S(C)(=O)=O)cc1 — higher, 3.15
- Cc1ccc(C(=O)N(CCCN)[C@@H](c2oc3cc(Cl)ccc3c(=O)c2Cc2ccccc2)C(C)C)cc1 — higher, 3.86
- COc1cc2ncc(-c3ccccc3)nc2cc1OC [Tyrphostin AG 1296] — lower, 1.58

From the supplement of paper PMC10127200
